The text below walks through data of the supplement of paper PMC8371130.

Counter-ions that a name gives are not always drawn.

For the assay, the system named is HL-1. Put plainly: relative cell viability (CellTiter-Glo) vs DMSO control (% of DMSO control); higher = more viable cells. As to conditions: oxygen condition: hypoxia 48 h (1% O2) + reoxygenation 24 h; 40 nM. The method in brief: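 Compounds at 40, 200, 1000 or 5000 nM in 0.01% DMSO were added to HL-1 mouse atrial cardiomyocytes plated at 1000 cells per well in 384-well plates. The next day, cells were exposed to 1% O2 for 48 h and then reoxygenated for 24 h, or left in normoxia for the same time. Viability was read with CellTiter-Glo luminescence and normalised to vehicle-treated controls.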
For the compound `CCOc1nc2cccc(C(=O)OC(C)OC(=O)OC3CCCCC3)c2n1Cc1ccc(-c2ccccc2-c2nn[nH]n2)cc1` (centres undefined) [Candesartan cilexetil], the relative cell viability came to 106.
The figure for `Nc1cc(N2CCCCC2)nc(N)[n+]1[O-]` [Minoxidil] is 108.
The result for `Cc1ccc(NC(=O)c2ccc(CN3CCN(C)CC3)cc2)cc1Nc1nccc(-c2cccnc2)n1` [Imatinib Mesylate] reads 121; that for `OCCN(CCO)c1nc(N2CCCCC2)c2nc(N(CCO)CCO)nc(N3CCCCC3)c2n1` [Dipyridamole], 102; that for `Nc1ccn([C@@H]2O[C@H](CO)[C@@H](O)C2(F)F)c(=O)n1` [Gemcitabine HCl], 3.53.
The figure for `CCCCCCNC(=O)n1cc(F)c(=O)[nH]c1=O` [Carmofur] is 102; for `CC(S)C(=O)NCC(=O)O` (centres undefined) [Tiopronin] it is 95.4.
As for `COc1cc(C(C)=O)ccc1OCCCN1CCC(c2noc3cc(F)ccc23)CC1` [Iloperidone], the relative cell viability worked out at 108.
The result for `CCN1CCC[C@H]1CNC(=O)c1cc(S(N)(=O)=O)ccc1OC` [Levosulpiride] reads 98.
With `NS(=O)(=O)Cc1noc2ccccc12` [Zonisamide], the relative cell viability came to 105.
The result for `Cc1nc2n(c(=O)c1CCN1CCC(c3noc4cc(F)ccc34)CC1)CCCC2` [Risperidone] reads 104; that for `Cc1c(OCC(F)(F)F)ccnc1C[S@@+]([O-])c1nc2ccccc2[nH]1` [Dexlansoprazole], 105.
The result for `Cc1cc(N)c2ccccc2[n+]1CCCCCCCCCC[n+]1c(C)cc(N)c2ccccc21` [Dequalinium chloride] reads 101.
On to `COc1cc2c(cc1OC)CC(=O)N(CCCN(C)C[C@H]1Cc3cc(OC)c(OC)cc31)CC2` [Ivabradine HCl], for which the relative cell viability is 108.
The result for `CC(C)(Sc1cc(C(C)(C)C)c(O)c(C(C)(C)C)c1)Sc1cc(C(C)(C)C)c(O)c(C(C)(C)C)c1` [Probucol] reads 108; that for `COc1cc([C@@H]2c3cc4c(cc3[C@@H](O[C@@H]3O[C@@H]5CO[C@@H](C)O[C@H]5[C@H](O)[C@H]3O)[C@H]3COC(=O)[C@H]23)OCO4)cc(OC)c1O` [Etoposide], 85.7.
The result for `Cc1ccc(C(=O)c2cc(O)c(O)c([N+](=O)[O-])c2)cc1` [Tolcapone] reads 101; that for `CC[C@]1(O)C[C@@H]2CN(CCc3c([nH]c4ccccc34)[C@@](C(=O)OC)(c3cc4c(cc3OC)N(C)[C@H]3[C@@](O)(C(=O)OC)[C@H](OC(C)=O)[C@]5(CC)C=CCN6CC[C@]43[C@@H]65)C2)C1` [Vinblastine], 35.3.
The result for `CN1CCC(=C2c3ccccc3CC(=O)c3sccc32)CC1` [Ketotifen fumarate] reads 108.
Consider `CN(C)CC/C=C1/c2ccccc2COc2ccc(CC(=O)O)cc21` [Olopatadine hydrochloride], for which the relative cell viability was 93.
Regarding `CCC[C@@H]1C[C@@H](C(=O)N[C@@H]([C@H]2O[C@H](SC)[C@H](O)[C@@H](O)[C@H]2O)[C@@H](C)O)N(C)C1` [Lincomycin hydrochloride], the relative cell viability is 93.1.
The figure for `CO[C@H]1C[C@@H]2CC[C@@H](C)[C@@](O)(O2)C(=O)C(=O)N2CCCC[C@H]2C(=O)O[C@H]([C@H](C)C[C@@H]2CC[C@@H](OC(=O)C(C)(CO)CO)[C@H](OC)C2)CC(=O)[C@H](C)/C=C(\C)[C@@H](O)[C@@H](OC)C(=O)[C@H](C)C[C@H](C)/C=C/C=C/C=C/1C` [Temsirolimus] is 70.7; for `Cc1[nH]c(=O)c(C#N)cc1-c1ccncc1` [Milrinone] it is 102.
The figure for `C=CC[N+]1([C@H]2C[C@H]3[C@@H]4CC[C@H]5C[C@H](O)[C@@H](N6CCOCC6)C[C@]5(C)[C@H]4CC[C@]3(C)[C@H]2OC(C)=O)CCCC1` [Rocuronium bromide] is 104.
The figure for `CCOc1ccc2ccccc2c1C(=O)N[C@@H]1C(=O)N2[C@@H]1SC(C)(C)[C@@H]2C(=O)O` [nafcillin sodium monohydrate] is 92.6; for `CCOC(=O)[C@H](CCc1ccccc1)N[C@@H](C)C(=O)N1CCC[C@H]1C(=O)O` [Enalapril maleate] it is 101.
With `COc1cccc2c1C(=O)c1c(O)c3c(c(O)c1C2=O)C[C@@](O)(C(=O)CO)C[C@@H]3O[C@H]1C[C@H](N)[C@@H](O)[C@H](C)O1` [Epirubicin Hydrochloride], the relative cell viability stood at 96.8.
The figure for `CC1=C(/C=C/C(C)=C/C=C/C(C)=C\C(=O)O)C(C)(C)CCC1` [Isotretinoin] is 103; for `Nc1c2c(nc3ccccc13)CCCC2` [Tacrine HCl] it is 91.7.
Turning to `O=P(O)(O)C(O)(Cn1ccnc1)P(=O)(O)O` [Zoledronic Acid], the relative cell viability was 104.
`O=C(c1ccc(OCCN2CCCCC2)cc1)c1c(-c2ccc(O)cc2)sc2cc(O)ccc12` [Evista]: the relative cell viability stood at 111.
The result for `CCCN(CCC)S(=O)(=O)c1ccc(C(=O)O)cc1` [Probenecid] reads 103; that for `CS(=O)(=O)c1ccc(C2=C(c3ccccc3)C(=O)OC2)cc1` [Rofecoxib], 104.
The figure for `CN(C)c1nc(N(C)C)nc(N(C)C)n1` [Altretamine] is 102; for `Cc1cccc(C)c1OCC(C)N` (centres undefined) [Mexiletine HCl] it is 108.
The result for `CCNC(=O)CCC/C=C\C[C@@H]1[C@@H](/C=C/[C@@H](O)CCc2ccccc2)[C@H](O)C[C@@H]1O` [Bimatoprost] reads 104; that for `C[C@]12CC[C@@H]3c4ccc(O)cc4C[C@@H](CCCCCCCCC[S+]([O-])CCCC(F)(F)C(F)(F)F)[C@H]3[C@@H]1CC[C@@H]2O` (some centres undefined) [Fulvestrant], 102.
For the compound `CCc1c2c(nc3ccc(OC(=O)N4CCC(N5CCCCC5)CC4)cc13)-c1cc3c(c(=O)n1C2)COC(=O)[C@]3(O)CC` [Irinotecan HCl Trihydrate], the relative cell viability turned out to be 89.
Regarding `Cc1cn(-c2cc(NC(=O)c3ccc(C)c(Nc4nccc(-c5cccnc5)n4)c3)cc(C(F)(F)F)c2)cn1` [Nilotinib], the relative cell viability was 101.
